# Experimental data as given in the supplement of paper PMC3334620.
# Whole data set: some 33,000 sequences, median “E-score (-0.5 to 0.5)” near -0.012, cut for the highest 2% near 0.29. Only a selection was taken, and the highest values are over-represented in it overall.
# Target: T1, Ybr033w (UniProt P38073)
# T1 sequence: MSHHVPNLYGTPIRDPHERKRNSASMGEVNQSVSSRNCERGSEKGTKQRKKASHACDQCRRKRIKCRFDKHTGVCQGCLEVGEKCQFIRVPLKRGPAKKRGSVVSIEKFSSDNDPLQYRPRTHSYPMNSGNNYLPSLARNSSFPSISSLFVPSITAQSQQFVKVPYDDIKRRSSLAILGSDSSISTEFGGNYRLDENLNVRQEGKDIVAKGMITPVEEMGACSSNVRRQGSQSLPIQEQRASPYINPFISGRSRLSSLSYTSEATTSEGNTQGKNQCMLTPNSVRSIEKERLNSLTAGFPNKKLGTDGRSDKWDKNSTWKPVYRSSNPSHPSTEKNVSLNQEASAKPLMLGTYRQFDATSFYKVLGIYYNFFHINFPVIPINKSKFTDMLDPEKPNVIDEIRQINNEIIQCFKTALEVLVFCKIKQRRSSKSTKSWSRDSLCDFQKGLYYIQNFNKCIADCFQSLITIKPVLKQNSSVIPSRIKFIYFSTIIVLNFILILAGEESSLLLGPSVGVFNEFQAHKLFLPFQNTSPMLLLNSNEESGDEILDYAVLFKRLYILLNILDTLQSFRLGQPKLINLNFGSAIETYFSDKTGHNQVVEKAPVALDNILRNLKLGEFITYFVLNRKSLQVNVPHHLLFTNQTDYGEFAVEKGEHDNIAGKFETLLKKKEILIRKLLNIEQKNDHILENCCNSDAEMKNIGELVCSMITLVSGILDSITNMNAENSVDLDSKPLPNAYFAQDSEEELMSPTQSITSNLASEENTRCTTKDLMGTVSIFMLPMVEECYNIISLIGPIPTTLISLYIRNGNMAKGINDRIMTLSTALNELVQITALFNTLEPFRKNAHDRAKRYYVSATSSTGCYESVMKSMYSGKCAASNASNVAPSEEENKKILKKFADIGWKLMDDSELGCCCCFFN
# Assay: PBM E-score (8-mer binding enrichment) (E-score (-0.5 to 0.5)); higher = stronger / more preferred TF binding
# Conditions: protein concentration: 200 nM; construct: GST-full length
# Summary of the method: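 Using PURExpress in vitro transcription/translation, GST-tagged yeast transcription factors were made in full-length or DNA-binding-domain form. These were applied at about 100-200 nM to double-stranded universal all-10-mer Agilent arrays, and bound protein was detected with fluorescent anti-GST. Scans were normalised with masliner before the Universal PBM Analysis Suite assigned E-scores to ungapped eight-base words pooled with their reverse complements.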
row,Sequence,PBM E-score
1,CAATTATA,0.28
2,ATTAATTA,0.387
3,AGGAATAG,0.134
4,CACAGAGC,-0.121
5,AAGTTAAG,-0.149
6,GAAATTAC,0.255
7,CGTGGGCC,-0.155
8,AATAATTA,0.372
9,ACACCTGA,-0.0619
10,ACAATATA,0.264
11,AGGGTGGG,-0.0779
12,AAAGTTCC,0.132
13,ACCTTTTG,-0.0505
14,CCAAGTCA,-0.0141
15,TAGAAAGA,-0.0722
16,GATTTCGA,-0.0493
17,TGTATACA,0.341
18,AAAAGTTT,0.266
19,AAAATAAC,0.189
20,ATATTCGG,0.0327
21,ACCAGTAT,-0.104
22,TACAATCA,0.171
23,AATATTTA,0.318
24,CATTGTAC,0.0182
25,CATATTGA,0.0393
26,ATAATGGG,0.152

row,Sequence,PBM E-score
1,AGTTAATC,0.368
2,ACTTCATG,-0.118
3,CAAGTTAG,0.0992
4,AAATATGT,0.252
5,TAGAAGAA,0.0772
6,CGGATGAG,-0.0297
7,AAATAAGC,0.0677
8,CGGAATAA,0.468
9,CTGGAACA,0.31
10,CTGATAGC,-0.0429
11,AGTAATAT,0.336
12,GGACAGAC,-0.174
13,CGGGGTAG,-0.177
14,TCTATTCA,0.167
15,AGTTTATC,0.363
16,CATAAATA,0.169
17,GACACTAC,-0.0871
18,ACGGAACA,0.298
19,AATTGATG,0.309
20,AACCTTGT,-0.194
21,GGACCGAA,0.061
22,ACGCCCTG,-0.16
23,CCCCCCCC,-0.45
24,ATTCTGAA,0.187
25,GTTGTCCA,0.00858
26,ACTTGGAC,0.127

row,Sequence,PBM E-score
1,GCGATACC,-0.236
2,AATTATCT,0.264
3,CTTTTCCA,-0.0875
4,GTATTTTA,0.23
5,TGGAACAA,0.434
6,AGTTTATA,0.215
7,CCGGAAGG,0.0448
8,GTACCCAC,-0.116
9,AGGGGTAC,-0.205
10,ACTATTTG,0.248
11,CGTAGTCA,-0.186
12,ACGGAAAA,0.422
13,ACAGCTAG,-0.105
14,GCATACTA,0.0596
15,ACGAATAC,0.0881
16,GCCGCTAC,-0.121
17,AATAAATA,0.378
18,ACATCGCT,-0.101
19,AGAAAATA,0.314
20,CCAGATTC,-0.16
21,TAAAATGA,0.217
22,CTGGAAAC,-0.0702
23,AGAAATAA,0.36
24,CAGTAATA,0.317
25,CTCCACGA,-0.0474
26,ATAATTGG,0.157

row,Sequence,PBM E-score
1,GTTTAATA,0.264
2,GTTAGTTA,0.262
3,CCCACAAA,0.0286
4,CCGGAAAC,0.14
5,AAATAGAT,0.289
6,ATTACAAA,0.318
7,CAAATAGG,0.00709
8,AATATTCA,0.226
9,AATGATCA,0.0742
10,ATGGAATA,0.316
11,TCCATACA,0.0807
12,GCGCGCGA,0.111
13,GAATAATA,0.395
14,CAATGAAG,0.0396
15,AAAGGAAC,0.163
16,CGGATATA,0.345
17,AGAACATA,0.192
18,CCGAAGGC,-0.11
19,TATTCTGA,0.0151
20,CCCCTTCG,-0.317
21,ACTAATTC,0.221
22,GCTGCTAC,-0.175
23,GCGATTAA,0.19
24,CACAAATG,0.0361
25,ATATTTGC,0.222
26,GATTAAAA,0.311

row,Sequence,PBM E-score
1,AACTAGAC,0.0442
2,ACATTATC,0.219
3,AAGCCACA,-0.0702
4,AATTTTAT,0.331
5,TCCTCGAA,0.126
6,TATAGGAA,0.232
7,TATACAAA,0.356
8,ACAATTAT,0.328
9,GGCCTACC,-0.113
10,ACGCGACC,-0.208
11,GAGCCCAC,-0.27
12,AATTATTG,0.274
13,CGTATAAC,0.0815
14,ATTTATTA,0.293
15,AAGGATTG,0.126
16,AAATTACC,0.164
17,TTATATAA,0.411
18,CAAATTTA,0.237
19,ATTTTATG,0.186
20,GAATTAAA,0.149
21,AAAATTCA,0.359
22,AATCCATC,0.14
23,AAAGATCG,-0.0193
24,AAACTTAC,0.168
25,AACTTATG,0.223
26,GGGGAGGA,-0.205

row,Sequence,PBM E-score
1,AAAATTAC,0.22
2,AGCTGCCG,-0.115
3,ATACTGAG,0.267
4,ACCGACCT,-0.172
5,AATATGAG,0.245
6,AAGTAATG,0.141
7,ACGGAAGA,0.338
8,ACCGGAAA,0.151
9,ATAATCCC,0.189
10,AACATTAA,0.224
11,AATATATG,0.204
12,GATTAAAC,0.17
13,AACTCTGG,-0.0682
14,CTGATTAA,0.22
15,AGAATATG,0.229
16,TCTAAGCA,-0.00029
17,AATGCATT,0.31
18,ATAATTAT,0.372
19,TAATGGAA,0.184
20,ATATCTTC,0.218
21,AGTATTTC,0.34
22,CAGGCATC,0.00941
23,AATCCACT,0.193
24,CATTTCAA,0.242
25,AGATACAA,0.292
26,TGTCCACA,0.134

row,Sequence,PBM E-score
1,AATTGTCC,0.163
2,GATCAATC,0.184
3,TGAAAAAA,0.246
4,ATTTAGGC,0.117
5,ATAATTTA,0.338
6,GATTTTTA,0.209
7,ACGGTAGC,-0.123
8,ATAAGGAT,0.297
9,AACGCTTG,-0.194
10,ACATGATC,0.122
11,GGATAAAC,0.456
12,ACGGTGGC,-0.095
13,CCATAATA,0.264
14,CCGGATGC,-0.178
15,ATAACGAA,0.229
16,GAAATATA,0.327
17,GCGATTTA,0.0771
18,AAAAAAAC,0.24
19,CAGGCGGA,0.122
20,AAACTAGG,0.0193
21,AACTACCG,0.0353
22,AGAAACCC,0.0994
23,ATAGTGCG,0.0631
24,AGGCATAA,-0.0986
25,CCTGCAAC,-0.034
26,CAAGAACA,0.0281

row,Sequence,PBM E-score
1,AAAATAAG,0.207
2,TAGATCTA,0.19
3,AACTAACT,0.126
4,ATAGGTTC,0.143
5,AGTTCTTC,0.3
6,GGGGGTAC,-0.254
7,GAATAAGA,0.0352
8,GGACCACA,-0.00774
9,AAACAATA,0.196
10,TCTGTCCA,-0.0429
11,AATGATAT,0.298
12,TGGAAACA,-0.0929
13,AATCCAAG,0.228
14,AAGATATA,0.323
15,CACAGTCG,-0.125
16,ACCCTTCC,-0.0151
17,CTAAGGGA,0.0981
18,CGCGAAGC,0.0254
19,AATAGGAA,0.29
20,AAAATGGG,-0.032
21,ATTTTGTA,0.246
22,TGGAAAAA,0.458
23,AGGATAAC,-0.109
24,CTCTGCGA,-0.0389
25,ACGCGACT,-0.174
26,ACGAATAA,0.0842

row,Sequence,PBM E-score
1,GCGGACTA,-0.0323
2,AGGATGCA,-0.0489
3,AAGTTAAC,0.224
4,GCACACCA,-0.145
5,GTGGCTGA,-0.183
6,CGTCCTCC,-0.314
7,GTATCAGA,0.106
8,GGTTAATA,0.209
9,GAATTGAC,0.00537
10,CCCGGAAA,0.192
11,AGCAGTCC,-0.182
12,ACGTTCTA,-0.0975
13,GATACAAA,0.277
14,CCGGAAAG,-0.0245
15,ATTCAACG,0.114
16,ATATATTG,0.14
17,AATTGTTC,0.339
18,CACCTAGC,-0.236
19,ATTTATCG,0.0834
20,GACGGTTA,-0.192
21,TGTGGAAA,0.291
